Sampled rows, rich in hits. Any-hit rate of the full collection: about 4.9%.
HSF1 inh: HSF1 inhibitors in luciferase reporter cells, primary screen, cell-based, NIH3T3, luminescence | AID 2098, 2009 | NIH3T3-HGL HSE-luciferase, MG132-induced, luminescence 8 h; hits give low values | hit rate 0.77% among 300,000 | activity change, negative = inhibition, % at 7.5 µM (by protocol);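 active means more than half of replicate wells show activity change below -50%, luminescence cut by over half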;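 further: luciferase reports HSF-1 transcriptional activity via heat shock element; 0% = median of DMSO wells and -100% = zero luminescence signal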
Platelet DG rel: inhibitors of platelet dense granule secretion, primary screen, cell-based, MLPCN, human platelets. human platelet-rich plasma, SFLLRN dense granule ATP release, luminescence. inhibition, %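 (compounds screened at 7.5 µM in platelet-rich plasma)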. hit rate 0.22% among 300,000. AID 1663, 2009;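 active means mean replicate score, as percent of positive control, at or above 50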
dFosB activator: activators of delta FosB homodimer, primary screen, biochemical, fluorescence polarization, TAMRA-CDK5 oligo, single point. hit rate 0.99% among 340,000. activation, % at 25 µM. purified delta FosB; percent of positive-control signal above neutral wells. Protein FosB (Mus musculus), P13346. AID 493131, 2011;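 active means mean activation above about 17%, with every replicate also reaching it, limit read from the data, passing the limit was not always enough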
Target sequence (P13346 whole entry, looked up): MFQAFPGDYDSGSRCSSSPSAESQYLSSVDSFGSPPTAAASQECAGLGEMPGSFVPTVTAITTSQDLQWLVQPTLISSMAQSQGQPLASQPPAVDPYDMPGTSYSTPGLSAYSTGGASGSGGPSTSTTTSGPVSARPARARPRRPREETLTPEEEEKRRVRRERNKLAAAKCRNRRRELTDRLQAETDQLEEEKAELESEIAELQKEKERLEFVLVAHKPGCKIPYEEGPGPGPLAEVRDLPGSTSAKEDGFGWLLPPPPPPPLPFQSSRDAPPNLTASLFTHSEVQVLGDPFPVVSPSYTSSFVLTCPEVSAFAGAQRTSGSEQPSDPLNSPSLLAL
HSF-1 act: HSF-1 activators, primary screen, NIH3T3-HGL cells, MG132 stress, luminescence, single point; activation, % at 9 µM; AID 504408, 2011; hit rate 1.7% among 300,000; NIH3T3-HGL HSF-1 luciferase reporter, 8 h; 100% = twice DMSO control signal;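 active means mean replicate activation of at least 50% with a set share of replicates each reaching 50%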;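 further: 0% = median of the neutral control wells and 100% = twice that signal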
HSP90 inh: HSP90 inhibitors, primary screen, cell lysate, luminescence | Heat shock protein HSP 90 (rabbit reticulocyte lysate; luciferase refolding) | Rabbit reticulocyte lysate, luciferase refolding luminescence, 3 h | inhibition, % at 5.6 µM | hit rate 0.91% among 290,000;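 active means inhibition above the screen-wide mean plus 3 SD, computed separately per campaign, cut at about 16% in these data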;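 further: 0% = DMSO wells and 100% = 60 µM geldanamycin wells; inhibitors lower the luminescence because luciferase stays unfolded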
MPTP block: mitochondrial permeability transition pore inhibitors, primary screen, biochemical, isolated mouse mitochondria, absorbance | hit rate 1.4% among 360,000 | Ca2+ swelling absorbance, 30 min | inhibition, % at 10 µM;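 active means inhibition of 50% or more, scaled per plate between neutral and stimulator controls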;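 further: 0% = DMSO wells given calcium and 100% = 1 mM EGTA wells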
Rh123 counter: fluorescence retest of MPTP screen hits in isolated mitochondria, single concentration | shares compounds with MPTP block | membrane potential, Rhodamine 123 fluorescence | inhibition, % at 10 µM | hit rate 78% among 5,000 | AID 624504, 2012; in the data active means inhibition above about 22%;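 further: 0% = DMSO vehicle and 100% = positive control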
MPTP swell DR: mitochondrial permeability transition pore inhibitors, dose response, biochemical, absorbance, uHTS hits; IC50, µM; isolated mitochondria swelling; shares compounds with MPTP block; hit rate 58% among 780; in the data active means IC50 below about 20 µM
MPTP counter DR: fluorescent counter-screen in isolated mitochondria, dose response, counter-screen for MPTP inhibitor project, biochemical, fluorescence, uHTS hits | shares compounds with MPTP block | isolated mitochondria counterscreen, fluorescence read-out | IC50, µM | hit rate 49% among 780 | AID 651564, 2012; in the data active means IC50 below about 80 µM
Numbers without * were called inactive; i = inactive; u = inconclusive; x = no result shown.

SMILES | HSF1 inh | Platelet DG rel | dFosB activator | HSF-1 act | HSP90 inh | MPTP block | Rh123 counter | others
O=C(NCc1nc(-c2ccc(C(F)(F)F)cc2)no1)Nc1ccc(F)cc1F | -5.0 | -8.7 | 7.0 | -3.2 | -9.4 | 54.1* | 68.6*
O=C(NCCN1CCN(Cc2ccccc2)CC1)Nc1cc(Cl)cc(Cl)c1 | 0.8 | -8.7 | -15.6 | 3.5 | -0.2 | 85.1* | 95.8*
O=C(Nc1ccc(Br)cn1)c1ccc(Cl)s1 | 35.5 | -7.5 | 0.6 | u | 1.7 | 0.0 | x
O=C(Nc1cccc(Cl)c1)Nc1cnccn1 | 3.4 | -9.9 | 8.4 | 11.5 | 0.0 | -0.3 | x
Cc1ccccc1CSCCNC(=S)Nc1ccccc1 | 3.2 | -6.1 | -7.9 | 13.1 | -1.3 | 56.9* | 78.4*
CCOC(=O)C1CCCN(Cc2ccc(OC)c(OCc3ccccc3)c2)C1 (stereo unspecified) | -1.3 | 0.9 | -10.7 | 3.8 | -1.8 | 5.2 | x
c1ccc2c(CCNc3ncnc4nc[nH]c34)cccc2c1 | 7.5 | -7.3 | -2.7 | 21.8 | 0.5 | 64.0* | 32.9*
O=C(CSc1ncnc2ccccc12)c1ccc2c(c1)OCCO2 | -4.8 | -23.7 | -8.6 | 9.0 | -1.9 | 58.5* | 65.0*
CCCn1nc([N+](=O)[O-])c(C(C#N)c2nc3ccccc3s2)c(Cl)c1=O (stereo unspecified) | 46.2 | 13.7 | 7.9 | 60.2* | -0.2 | 111.9* | 46.4*
Fc1ccc2nc(Nc3nc4cc5c(cc4s3)OCO5)sc2c1 | 29.3 | 2.8 | -4.7 | 36.4 | -7.5 | 7.4 | x
COc1cccc(NC(=O)Nc2cc(Cl)ccc2C)c1 | 0.1 | -0.4 | 10.3 | -0.4 | 0.7 | 91.9* | 82.3*
CCN(CC)CCNC(C(=O)Nc1ccc([N+](=O)[O-])cc1Br)c1ccccc1 (stereo unspecified) | -13.7 | 3.8 | 5.0 | -9.4 | -3.6 | 61.2* | -1.9 | MPTP swell DR=>100;MPTP counter DR=>80
O=C1OC(c2ccc(F)cc2)CC1CN1CCOCC1 (stereo unspecified) | x | x | x | x | x | 1.0 | x
O=C(Nc1ccc(Cl)cc1)NC1CCCCC1Cc1ccco1 (stereo unspecified) | 3.8 | 5.8 | 9.0 | 3.8 | -1.5 | 104.7* | 83.0*
CCC(=O)N(C1=C(NC)C(=O)c2ccccc2C1=O)C(C)C | 2.8 | -2.1 | 2.6 | -1.9 | -0.4 | 1.6 | x
COc1cccc(C(=O)/C=C/Nc2ccc(NC(C)=O)cc2)c1 | 0.6 | 35.1 | -2.6 | 1.5 | 1.8 | -1.5 | x
O=C(Nc1cccc(C(F)(F)F)c1)N1CCC(c2nc(-c3ccc(F)cc3)no2)CC1 | -7.1 | 2.6 | -11.9 | 9.6 | 10.8 | 76.9* | 88.8*
O=C1CCCc2c1ccc1ccccc21 | x | x | -9.5 | x | x | -0.3 | x
O=C(C(=O)N1CCN(c2ccccc2F)CC1)c1cn(CC(=O)N2CCCC2)c2ccccc12 | x | x | x | x | x | -0.3 | x
CC(C)CNC(=O)COc1ccc(Sc2ccc(OCC(=O)NCC(C)C)cc2)cc1 | -5.6 | -4.5 | -1.3 | 16.5 | -3.2 | 53.3* | 19.8 | MPTP swell DR=5.36*;MPTP counter DR=>80
OC(COc1ccc(Cl)cc1)CN1CCC(Cc2ccccc2)CC1 (stereo unspecified) | -5.3 | 3.0 | -8.7 | -1.6 | -1.0 | 1.4 | x
CCOc1cc2c(cc1OCC)C(c1ccc(F)cc1)NCC2 (stereo unspecified) | -2.0 | 1.5 | 1.0 | 2.7 | x | 1.2 | x
COc1ccc(-c2sc3ccc(OC)cc3c2-c2ccc(OC)nc2)cc1 | x | x | 4.4 | x | x | 4.7 | x
CSc1ccccc1NC(=O)Nc1cccc(F)c1 | 15.1 | -0.6 | -7.6 | 38.5 | 0.4 | 45.1 | x
COC(=O)N/N=C\c1ccc(OC/C=C/c2ccccc2)cc1 | -5.0 | 2.7 | -2.8 | 20.6 | -4.5 | -0.1 | x
SMILES | HSF1 inh | Platelet DG rel | dFosB activator | HSF-1 act | HSP90 inh | MPTP block | Rh123 counter | others
CCN1CCN(Cc2ccc(NC(=O)Nc3ccc(SC)cc3)cc2)CC1 | 1.9 | 0.2 | -8.6 | -3.6 | -0.8 | 52.5* | -10.1 | MPTP swell DR=i;MPTP counter DR=>80
O=[N+]([O-])c1ccc(CN2CCN(c3nc4ccccc4s3)CC2)cc1 | 7.0 | 6.2 | 0.8 | -3.9 | 1.8 | 0.8 | x
C[C@H](CO)N1C[C@H](C)[C@@H](CN(C)C(=O)Nc2ccc(C(F)(F)F)cc2)Oc2c(NS(=O)(=O)c3ccc(F)cc3)cccc2C1=O | x | x | -7.3 | x | x | 0.2 | x
Cc1cc(C(=O)CSc2nnc(-c3ccccc3F)o2)c(C)n1Cc1cccs1 | -5.2 | 0.2 | -8.1 | 1.7 | 4.2 | 53.9* | 29.1*
O=C(Nc1cccc(Cl)c1)c1ccc(F)c(S(=O)(=O)NCc2ccc3c(c2)OCO3)c1 | -1.7 | -2.5 | 1.4 | -12.0 | 2.4 | 50.8* | 65.7*
CC(=O)Nc1ccc(-c2ccnc3c2CC(C(=O)NCC2CCOCC2)O3)cc1 (stereo unspecified) | x | x | x | x | x | -0.8 | x
O=C1/C(=C\c2cc([N+](=O)[O-])ccc2O)SC(=S)N1Cc1ccc(Cl)cc1 | 11.4 | 9.6 | -1.9 | 18.8 | -1.8 | 52.1* | 6.6
CCOc1cc(N2CCOCC2)c(OCC)cc1NC(=O)COC(=O)c1ccccc1C | 9.3 | -0.6 | -8.4 | -1.2 | 1.2 | 2.0 | x
COc1ccc(OC)c2c1C(=O)CC2C (stereo unspecified) | x | x | x | x | x | 0.3 | x
CCOC(=O)c1c(-c2ccccc2)oc2ccc(OC(C)C(=O)O)cc12 (stereo unspecified) | -9.0 | -1.6 | -1.2 | -8.2 | -2.8 | 1.3 | x
Cc1ccc(CCNC(=O)CNC(=O)c2cccs2)cc1 | -5.7 | -3.1 | 6.5 | 5.3 | 0.4 | 1.7 | x
CCN1CCN(c2ccc(S(=O)(=O)N3CCCCC3)cc2NC(=O)/C=C/c2ccc(F)cc2)CC1 | -6.0 | 10.7 | -14.8 | -24.0 | x | 78.2* | -17.8 | MPTP swell DR=i
Cc1ccc(COC(=O)c2nn(C)c(=O)c3ccccc23)cc1 | 1.2 | 3.0 | -7.2 | -7.0 | 1.5 | 55.4* | 33.6*
COc1ccccc1-[n+]1c(C)cc(/C=C2\Sc3ccccc3N2C)cc1C | x | -3.0 | 9.7 | x | 0.3 | 104.4* | 102.0*
Cc1ccc(C(=O)c2c(C)oc3c2C(=O)C(=O)c2ccccc2-3)cc1 | 15.8 | -4.4 | -10.5 | 13.7 | 8.1 | -0.5 | x
Oc1ccc(Cl)cc1Sc1cc(Cl)ccc1O | x | x | 0.0 | x | x | 70.0* | 68.3*
O=C(NCCCNC(=O)c1ccc(-c2cccc(Cl)c2)o1)c1cnccn1 | -3.3 | -15.7 | -10.9 | 3.1 | 3.9 | 0.2 | x

High-throughput results as filed in PubChem.
